High-throughput results deposited in PubChem by National Center for Advancing Translational Sciences (NCATS).
A selection: hits, their analogues and other compounds. The true share with any hit is near 2.4%.
Pol eta inh: inhibitors of human DNA polymerase eta | Potency, µM (titrated, usually from 114 µM), inactives show at the highest dose activity change, negative = inhibition, hits mostly inhibitors | recombinant Pol eta, fluorescent DNA replication assay | Q9Y253 | AID 588591 | hit rate 1.2% among 390,000; further: on the % scale 0 is the no-effect control and ±100 the full control effect
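Pol eta at 10 nM preincubated with compounds 15 min at room temperature; reaction started with fluorescent substrate (50 nM final) and read kinetically at 0 and 10 min.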
Pol iota inh: DNA polymerase iota (human) inhibition; Q9UNA4; Pol iota fluorescent replication assay, 10 min; Potency, µM (series often up to 115 µM), for inactives: at the highest dose activity, negative = inhibition, usual class: inhibitors; hit rate 1% among 390,000
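Pol iota at 10 nM preincubated 15 min with compounds at room temperature; reaction started with fluorescent substrate, 50 nM final. Fluorescence read kinetically at 0 and 10 min; buffer-only wells as negative control.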
WRN helicase inh-1: inhibitors of human WRN helicase | WRN helicase unwinding, fluorescent forked duplex, kinetic | hit rate 0.46% among 360,000 | AID 651768 | Potency, µM (top dose mostly 114 µM), inactives show top-dose activity change, negative = inhibition, hits mostly inhibitors; further: on the % scale 0 is the no-effect control and ±100 the full control effect; nearly all actives have a fitted effect of over 55% in size
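Kinetic red-fluorescence monitoring (525/598 nm) tracks WRN helicase activity after 100 nM fluorophore-quencher forked duplex and 2 mM ATP are added to 20 nM enzyme pretreated 15 min at room temperature with compound.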
Pol beta inh: DNA polymerase beta (human) inhibition | P06746 | Pol beta primer extension/strand displacement, fluorescence kinetic | Potency, µM (series often up to 114 µM), for inactives: top-dose activity change, negative = inhibition, most hits filed as inhibitors | hit rate 1.3% among 340,000 | AID 485314; further: on the % scale 0 is the no-effect control and ±100 the full control effect
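Kinetic readout of DNA synthesis with strand displacement by Pol beta. Compound and 10 nM enzyme sit 15 min at room temperature; 50 nM substrate starts the reaction, read immediately and at 10 min.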
Pol kappa inh: blocks human DNA polymerase kappa activity. hit rate 0.53% among 400,000. Potency, µM (highest dose often 107 µM), for the others: at the highest dose activity, negative = inhibition, usual class: inhibitors. AID 588579. purified Pol kappa, fluorescent DNA synthesis assay, 10 min. Q9UBT6; further: on the % scale 0 is the no-effect control and ±100 the full control effect
Target sequence (Q9UBT6 whole entry, looked up): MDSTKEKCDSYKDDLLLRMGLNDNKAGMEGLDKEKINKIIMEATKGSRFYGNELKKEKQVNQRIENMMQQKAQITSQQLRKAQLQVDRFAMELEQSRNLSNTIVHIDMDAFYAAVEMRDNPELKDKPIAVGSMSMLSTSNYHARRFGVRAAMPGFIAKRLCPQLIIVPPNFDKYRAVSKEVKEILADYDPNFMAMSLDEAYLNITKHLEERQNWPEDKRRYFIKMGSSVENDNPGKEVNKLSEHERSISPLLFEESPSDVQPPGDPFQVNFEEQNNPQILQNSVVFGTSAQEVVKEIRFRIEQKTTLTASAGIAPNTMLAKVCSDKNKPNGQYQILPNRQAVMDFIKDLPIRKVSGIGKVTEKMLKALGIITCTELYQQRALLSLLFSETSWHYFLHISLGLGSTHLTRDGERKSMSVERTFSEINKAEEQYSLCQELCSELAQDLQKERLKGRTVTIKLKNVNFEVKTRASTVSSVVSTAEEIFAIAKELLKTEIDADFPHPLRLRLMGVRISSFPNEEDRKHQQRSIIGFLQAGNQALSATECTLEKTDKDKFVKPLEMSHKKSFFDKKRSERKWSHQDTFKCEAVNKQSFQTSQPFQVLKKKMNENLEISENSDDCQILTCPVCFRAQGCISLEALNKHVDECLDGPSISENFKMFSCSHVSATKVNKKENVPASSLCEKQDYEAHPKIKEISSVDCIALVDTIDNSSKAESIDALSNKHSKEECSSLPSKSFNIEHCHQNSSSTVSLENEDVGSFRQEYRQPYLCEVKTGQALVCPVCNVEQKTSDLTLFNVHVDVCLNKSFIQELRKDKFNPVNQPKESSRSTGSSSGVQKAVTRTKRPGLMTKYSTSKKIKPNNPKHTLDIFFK
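Here, compound and 10 nM enzyme are combined for 15 min at room temperature; adding 50 nM substrate (final) starts DNA synthesis, tracked by fluorescence at 0 and 10 min against buffer-only wells.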
FEN1 inhibitor: blocks human flap endonuclease 1. P39748. Recombinant FEN1 flap cleavage, fluorescence, 15 min. Potency, µM (series often up to 114 µM), without a hit: top-dose activity change, negative = inhibition, most hits filed as inhibitors. hit rate 0.35% among 390,000. AID 588795; further: on the % scale 0 is the no-effect control and ±100 the full control effect; nearly all actives have a fitted effect of over 65% in size
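In this screen, 50 nM flap DNA substrate was added to 10 nM FEN1 pretreated with compound for 15 min at room temperature; cleavage was followed with reads at 0 and 15 min, and Hill fitting gave concentration–response parameters.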
WRN helicase inh-2: WRN helicase inhibition, cherry-pick retest. Potency, µM (doses to about 57.1 µM), for inactives: at the highest dose activity, negative = inhibition, actives largely listed as inhibitors. shares compounds with WRN helicase inh-1. WRN helicase DNA unwinding, fluorescence kinetic. hit rate 63% among 610; further: nearly all actives have a fitted effect of over 65% in size
TO displacement: binds DNA, flagged in WRN inhibitor counterscreen; Potency, µM (doses to about 57.1 µM), for the others: at the highest dose activity change, negative = inhibition, hits mostly inhibitors; hit rate 10% among 610; shares compounds with WRN helicase inh-1; thiazole orange DNA binding displacement, fluorescence; AID 720499;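 further: drop in dye fluorescence marks compound binding to DNA; on the % scale 0 is the no-effect control and ±100 the full control effect; nearly all actives have a fitted effect of over 60% in size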
BLM helicase inh: blocks human BLM helicase in WRN counterscreen. Recombinant BLM helicase DNA unwinding, red fluorescence. AID 720503. Potency, µM (titrated, usually from 57.1 µM), for the others: at the top dose activity change, negative = inhibition, most hits filed as inhibitors. hit rate 60% among 610. shares compounds with WRN helicase inh-1; further: nearly all actives have a fitted effect of over 60% in size
Numbers without * were called inactive; [ ] = dose if it differs, or a comment. The call rests on the fitted dose curve; in most records, active means well fitted curve in the direction sought with a large enough effect; inconclusive means small, poorly fitted or top-dose-only effect, or another doubt; inactive means no such curve, though single readings can be large; an effect the other way counts as inactive or inconclusive. Potency means the concentration at half of the fitted maximal effect.

Results for Cc1ccc(-c2[nH]c(-c3ccc(C(=O)O)cc3)nc2-c2ccccc2)cc1 ?
Pol eta inh: -3%; Pol iota inh: -2%; WRN helicase inh-1: inconclusive; Pol beta inh: 3%; Pol kappa inh: -20%; FEN1 inhibitor: -7%; WRN helicase inh-2: 24µM*; TO displacement: -28%; BLM helicase inh: inconclusive

Results for C=CCn1c(COc2ccccc2-c2ccccc2)nnc1SCC(=O)NC(=O)NCc1ccco1 ?
Pol eta inh: -10%; Pol iota inh: inconclusive; WRN helicase inh-1: 1%; Pol beta inh: -15%; Pol kappa inh: -5%; FEN1 inhibitor: 6%

How did CC1=C(C)CS(=O)N(S(=O)(=O)c2ccccc2)C1 (stereo not drawn) do in these assays?
Pol eta inh: -9%; Pol iota inh: inconclusive; WRN helicase inh-1: 40µM*; Pol beta inh: 7%; Pol kappa inh: -11%; FEN1 inhibitor: inconclusive; WRN helicase inh-2: -13%; TO displacement: -5%; BLM helicase inh: -17%

Results for COc1cc(/C=N/NC(=O)c2ccc3c(c2)OCCO3)c(Br)c(Br)c1O ?
Pol eta inh: inconclusive; Pol iota inh: inconclusive; WRN helicase inh-1: inconclusive; Pol beta inh: inconclusive; Pol kappa inh: 89µM*; FEN1 inhibitor: inconclusive; WRN helicase inh-2: inconclusive; TO displacement: -24%; BLM helicase inh: inconclusive

How did CCn1c(=O)c2sccc2n2c(CCCC(=O)N3CCN(c4ccc(OC)cc4)CC3)nnc12 do in these assays?
Pol eta inh: -16%; Pol iota inh: 19%; Pol beta inh: 24%; Pol kappa inh: 7%; FEN1 inhibitor: -1%

What do the screens show for `CCc1nnc(NS(=O)(=O)c2ccc(N/C=C\C(=O)c3cccc4ccccc34)cc2)s1`?
Pol eta inh: 45µM*; Pol iota inh: -15%; WRN helicase inh-1: 27µM*; Pol beta inh: -18%; Pol kappa inh: -7%; FEN1 inhibitor: -9%; WRN helicase inh-2: 24µM*; TO displacement: -21%; BLM helicase inh: 27µM*

How did COc1ccc(CN(C#N)c2nc(SC)nc(N(C)C)n2)cc1 do in these assays?
Pol eta inh: inconclusive; Pol iota inh: 89µM*; WRN helicase inh-1: 100µM*; Pol beta inh: 2%; Pol kappa inh: inconclusive; FEN1 inhibitor: inconclusive; WRN helicase inh-2: -7%; TO displacement: -9%; BLM helicase inh: -9%

What do the screens show for `O=C1CSC(=S)N1c1ccc(F)c(Cl)c1`?
Pol eta inh: 0%; Pol iota inh: inconclusive; WRN helicase inh-1: -1%; Pol beta inh: 0%; Pol kappa inh: -14%; FEN1 inhibitor: -16%

What do the screens show for `COc1ccc(CCNC(=O)CSc2ccsc2[N+](=O)[O-])cc1OC`?
Pol eta inh: -8%; Pol iota inh: -8%; WRN helicase inh-1: -4%; Pol beta inh: inconclusive; Pol kappa inh: -3%[60.1 µM]; FEN1 inhibitor: -12%

What do the screens show for `COc1cccc(C(c2c(C)[nH]n(-c3ccccc3)c2=O)c2c(C)[nH]n(-c3ccccc3)c2=O)c1OC`?
Pol eta inh: -6%; Pol iota inh: 1.3µM*; WRN helicase inh-1: inconclusive; Pol beta inh: -26%; Pol kappa inh: -28%; FEN1 inhibitor: -24%; WRN helicase inh-2: -11%; TO displacement: -10%; BLM helicase inh: -11%

Results for CNc1ccc(-c2nc3ccccc3s2)cc1 ?
Pol kappa inh: -20%[60.1 µM]
